Source: PubChem BioAssay (National Center for Advancing Translational Sciences (NCATS))
Shiga toxin inh: inhibitors of Shiga toxin in Vero cells. Vero cells, Shiga toxin protein synthesis inhibition reporter. hit rate 9.2% among 290,000. inhibition, % at 38.7 µM; in the data active = inhibition mostly above about 28%, no sharp cut-off; inactive = mostly below about 43%
LmPK inh: blocks Leishmania mexicana pyruvate kinase activity; Q27686; purified LmPK, Kinase-Glo ATP luminescence, 1 h; Potency, µM (doses to about 57.5 µM), hits mostly inhibitors; hit rate 0.37% among 290,000; AID 1721
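In 50 mM imidazole pH 7.2 with 7 mM MgCl2, LmPK (0.1 nM) turned over PEP (0.5 mM) and ADP (0.1 mM) for 1 h at room temperature. Luciferase read-out of ATP.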
Cycloheximide cs: affects cycloheximide protein synthesis inhibition readout, counter-screen | cell reporter, cycloheximide protein synthesis inhibition counterscreen | max response, % | hit rate 12% among 300,000; in the data active = max response mostly above about 13%, no sharp cut-off; inactive = mostly below about 14%; also: read at 38.3 µM for the half of the compounds with a filed dose
Giardia FBPA inh-1: inhibitors of Giardia lamblia fructose-1,6-bisphosphate aldolase | A8B2U2 | Potency, µM (doses to about 59.6 µM), actives largely listed as inhibitors | purified Giardia FBPA | hit rate 0.71% among 290,000; also: nearly all actives have a fitted effect of over 55% in size
Target sequence (A8B2U2 whole entry, looked up): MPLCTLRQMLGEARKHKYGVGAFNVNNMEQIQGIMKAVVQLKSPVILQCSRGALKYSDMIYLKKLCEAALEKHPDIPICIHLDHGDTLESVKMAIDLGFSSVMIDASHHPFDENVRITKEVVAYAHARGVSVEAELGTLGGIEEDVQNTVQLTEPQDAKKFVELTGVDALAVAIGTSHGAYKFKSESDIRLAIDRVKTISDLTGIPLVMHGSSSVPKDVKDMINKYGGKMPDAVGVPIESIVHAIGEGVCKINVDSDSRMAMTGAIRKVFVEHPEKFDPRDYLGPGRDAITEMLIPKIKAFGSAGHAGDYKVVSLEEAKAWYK
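40 nM FBPA preincubated 10 min at RT with compound (up to 57.5 uM final), then substrate plus GAPDH/TPI/NAD/arsenate coupling and diaphorase/resazurin added. Fluorescence read after 20 min at RT, 525/598 nm.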
Tb PYK inh: blocks Trypanosoma brucei pyruvate kinase. TbPYK enzyme, Kinase-Glo Plus ATP luminescence, 45 min. Potency, µM (series often up to 76.8 µM), hits mostly inhibitors. hit rate 0.12% among 410,000; also: nearly all actives have a fitted effect of over 50% in size
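In this concentration-response screen, enzyme-free wells defined baseline while DMSO plates tracked drift. Each reaction combined TbPYK, substrate, compound and 130 uM ADP for 45 min at room temperature. Kinase-Glo Plus luminescence gave the signal.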
Sm TGR inh: blocks Schistosoma mansoni thioredoxin glutathione reductase | Potency, µM (titrated, usually from 114 µM), hits mostly inhibitors | hit rate 3% among 360,000 | purified TGR, DTNB reduction, TNB absorbance 405 nm | AID 485364; also: nearly all actives have a fitted effect of over 60% in size
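TGR 20 nM + NADPH 100 uM (dispensed conc.), cpd preinc 15 min RT; start with NADPH (500 uM addition) then DTNB (15 mM addition). Kinetic TNB absorbance, 405 nm filter. Four-parameter Hill fit across titration.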
Giardia growth: inhibitors of Giardia lamblia growth; shares compounds with Giardia FBPA inh-1; Giardia lamblia trophozoite growth inhibition; Potency, µM (series often up to 57.5 µM), usual class: inhibitors; hit rate 5% among 1,500; AID 2785;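 also: trophozoites exposed to compound for 48 h at 37 °C; nearly all actives have a fitted effect of over 70% in size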
Mammalian tox: toxic to mammalian cells in Giardia aldolase counter-screen; AID 2786; hit rate 4% among 1,500; shares compounds with Giardia FBPA inh-1; mammalian cell viability counter-screen, qHTS; Potency, µM (top dose mostly 57.5 µM), usual class: inhibitors;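 also: Chinese hamster ovary cells used as mammalian cytotoxicity surrogate; viability measured as cellular ATP by luminescence; compound exposure lasted 48 h before reading; nearly all actives have a fitted effect of over 60% in size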
Giardia FBPA inh-2: confirmation of Giardia fructose-bisphosphate aldolase inhibitors. shares compounds with Giardia FBPA inh-1. purified Giardia aldolase enzyme activity, qHTS. Potency, µM (top dose mostly 57.5 µM), hits mostly inhibitors. hit rate 5% among 1,500. AID 2787; also: nearly all actives have a fitted effect of over 45% in size
Rabbit FBPA inh: blocks rabbit muscle aldolase in Giardia aldolase selectivity test. Rabbit muscle FBPA enzyme inhibition, selectivity counter-screen. shares compounds with Giardia FBPA inh-1. hit rate 4% among 1,500. AID 2794. Potency, µM (highest dose often 57.5 µM), hits mostly inhibitors; also: nearly all actives have a fitted effect of over 60% in size
Target sequence (P00883 whole entry, looked up): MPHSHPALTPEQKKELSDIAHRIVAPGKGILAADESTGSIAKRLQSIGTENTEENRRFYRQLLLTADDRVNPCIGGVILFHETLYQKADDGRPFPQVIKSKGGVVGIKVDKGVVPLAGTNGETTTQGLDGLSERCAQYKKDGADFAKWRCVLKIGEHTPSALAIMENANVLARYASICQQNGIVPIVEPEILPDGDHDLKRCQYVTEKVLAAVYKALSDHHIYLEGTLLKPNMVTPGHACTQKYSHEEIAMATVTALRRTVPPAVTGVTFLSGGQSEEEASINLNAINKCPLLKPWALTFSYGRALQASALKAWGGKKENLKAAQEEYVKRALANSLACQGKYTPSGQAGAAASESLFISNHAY
GAPDH coupling: GAPDH inhibition flagged for Giardia aldolase hits; GAPDH coupling enzyme counterscreen, biochemical, qHTS; AID 2795; hit rate 6% among 1,500; shares compounds with Giardia FBPA inh-1; Potency, µM (highest dose often 57.5 µM), hits mostly inhibitors; also: nearly all actives have a fitted effect of over 55% in size
A number is an active result; . = inactive; ? = inconclusive; / = not tested or not shown; [ ] = dose if it differs, or a comment. Shown is part of a subset that was picked to be rich in hits. Unless noted, calls follow the shape of the dose curve; as a rule, active = well fitted curve in the direction sought with a large enough effect; inconclusive = small, poorly fitted or top-dose-only effect, or another doubt; inactive = no such curve, though single readings can be large; an effect the other way counts as inactive or inconclusive.

SMILES	Shiga toxin inh	LmPK inh	Cycloheximide cs	Giardia FBPA inh-1	Tb PYK inh	Sm TGR inh	Giardia growth	Mammalian tox	Giardia FBPA inh-2	Rabbit FBPA inh	GAPDH coupling
COc1ccc(NC(=S)NCCCN2CCCC2)cc1Cl	.	.	.	8.9µM	.	.	?	32µM	?	.	?
NC(=S)NNc1cccc(Cl)c1	.	.	.	13µM	.	.	.	.	.	.	.
COc1ccc(NC(=S)NCCC2=CCCCC2)cc1OC	.	.	.	.	.	.	/	/	/	/	/
Cc1nc2cc(Cl)c(Cl)cc2n1CCCO	.	.	.	.	.	.	/	/	/	/	/
O=C(NC(=S)Nc1nc2ccccc2s1)c1ccco1	30	.	35	5µM	.	.	7.9µM	?	.	.	.
CSc1ccc(/C=N\Nc2nncn2N)cc1	76	.	28	?	.	.	.	.	2.3µM	6.5µM	3.3µM
O=C1NC(=O)/C(=C/c2ccco2)N1	/	/	/	/	.	.	/	/	/	/	/
Cc1nc(NC(=O)CN2CC(C)OC(C)C2)sc1C(=O)N(C)C (stereo not drawn)	.	.	.	11µM	.	.	.	.	.	.	.
Cc1ccc2cc3cc(C(=O)NCCC(C)C)oc3nc2c1	.	.	.	.	.	?	/	/	/	/	/
COc1ccc(Cc2nc3ccc(C(=O)N(C)CCCN4CCOCC4)cc3o2)cc1	.	.	.	/	.	.	/	/	/	/	/
CNc1n[nH]c(=S)s1	.	.	.	18µM	?	.	.	.	.	.	.
Cc1cc(C)nc(N/N=C/c2ccccc2OCC(=O)O)n1	.	.	.	5µM	.	.	.	.	.	.	.
C/C(CS(=O)(=O)c1ccc(Cl)cc1)=N/NC(N)=S	.	.	.	16µM	.	?	.[10.4 µM]	.	.	.	.
Cn1ncnc2c(=O)n(C)c(=O)nc1-2	.	.	.	0.5µM	.	.	13µM	8.9µM	3.2µM	4.5µM	2.5µM
O=[N+]([O-])c1ccc(N/N=C/c2ccc[nH]2)cc1	66	.	84	18µM	.	.	.[10.4 µM]	.	.	.	?
CCn1c2ccccc2c2cc(NC(=O)c3ccc(C)c([N+](=O)[O-])c3)ccc21	.	.	.	.	.	.	/	/	/	/	/
O=C(CSc1nnc(-c2ccncc2)n1-c1ccccc1)NC1CC1	.	.	.	/	.	.	/	/	/	/	/
CC1CCN(S(=O)(=O)CCNC(=O)c2ccc(F)cc2)CC1	/	/	/	/	.	.	/	/	/	/	/
O=C(Nc1nc(-c2ccccn2)cs1)c1cccc(-n2cnnn2)c1	.	.	.	5µM	.	.	?	32µM	.	.	.
CN(C)S(=O)(=O)c1cccc(NC(=S)Nc2cc(Cl)cc(Cl)c2)c1	.	.	.	?	.	?	/	/	/	/	/
Cc1ccc(NC(=O)C(SCC(=O)O)c2ccccc2)cc1C (stereo not drawn)	.	.	.	.	.	.	/	/	/	/	/
O=C(O)CNC(=O)CC1S/C(=N/N=C2/NC(=O)CS2)NC1=O (stereo not drawn)	.	.	.	18µM	.	.	?	.	.	.	.
CC(=O)Nc1cccc(-c2ccnc3c2CC(C(=O)NCc2ccco2)O3)c1 (stereo not drawn)	/	/	/	/	.	/	/	/	/	/	/
CCN(CC)CCNC(=O)CSc1nc2nc(C)c(Cc3ccccc3)c(C)n2n1	/	/	/	/	.	.	/	/	/	/	/
O=C(CSc1ccccc1)Nc1nnc(C2CC2)s1	.	.	.	14µM	.	.	?	.	.	.	.
SMILES	Shiga toxin inh	LmPK inh	Cycloheximide cs	Giardia FBPA inh-1	Tb PYK inh	Sm TGR inh	Giardia growth	Mammalian tox	Giardia FBPA inh-2	Rabbit FBPA inh	GAPDH coupling
O=C(NNC(=O)c1ccccc1[N+](=O)[O-])c1cnccn1	.	.	.	20µM	.	.	?	.	.	.	.
CC(=O)N1c2ccccc2C(=O)OC1c1cccnc1 (stereo not drawn)	.	.	.	.	.	.	/	/	/	/	/
CNC(=S)N/N=C/c1c(C)cccc1Cl	.	.	.	.	.	.	/	/	/	/	/
COc1cccc(CN(C)CC(=O)Nc2cccc3ccccc23)c1	.	.	.	18µM	.	.	.[10.4 µM]	.	.	.	.
COc1ccccc1-n1c(-c2ccccc2F)nc2ccccc2c1=O	/	/	/	/	.	/	/	/	/	/	/
C=CCNC(=S)N/N=C1\CCS(=O)(=O)c2ccccc21	.	.	.	7.1µM	.	.	.	.	.	.	.
Cc1ccc(NC(=S)Nn2cnnc2)cc1	.	.	.	16µM	.	/	?	.	.	.	.
Oc1ccccc1N=Cc1c(O)ccc2ccccc12	39	.	11	?	.	28µM	.	.	0.33µM	?	.
COCC(=O)N/N=C/c1c(C)[nH]n(-c2ccccc2)c1=O	.	.	.	7.1µM	.	.	.	.	.	.	.
c1ccc(-c2n[nH]c(-c3ccccn3)n2)nc1	62	16µM	33	3.2µM	.	.	.	.	.	.	.
COc1cccc(NC(=O)CC(=O)Nc2ccc3nc4n(c(=O)c3c2)CCCCC4)c1	/	/	/	/	.	.	/	/	/	/	/
Cc1nn(-c2cccc(C(=O)O)c2)c(C)c1[N+](=O)[O-]	.	.	.	.	.	.	/	/	/	/	/
Cc1ccc(Nc2nc(NCCO)c3ccccc3n2)cc1C	/	.	.	25µM	.	.	.[10.4 µM]	?	.	.	.
Cc1cc(C)cc(N(CC(=O)NCc2ccccc2Cl)S(=O)(=O)c2c(C)noc2C)c1	/	/	/	/	.	.	/	/	/	/	/
OCC1CCCC(n2cnc3c(=S)nc[nH]c32)O1 (stereo not drawn)	.	.	.	4µM	.	.	.	.	.	.	?
Cc1ccccc1C(=O)Nc1ccc(OCc2cc(=O)n3ccccc3n2)cc1	/	/	/	/	.	.	/	/	/	/	/
Cc1cccc(Cn2c(=O)n(CCCCC(=O)NCc3ccc4c(c3)OCO4)c(=O)c3ccccc32)c1	/	/	/	/	.	.	/	/	/	/	/
NC(=S)NNc1c(F)c(F)c(F)c(F)c1F	.	.	.	16µM	.	40µM	.[10.4 µM]	.	.	.	.
CCOC(=O)C(Nc1ccc2ccccc2c1)C(=O)OCC	80	.	74	3.5µM	.	.	.	.	?	?	40µM
Nc1cc2nc3ccccc3oc-2cc1=O	42	.	28	18µM	.	16µM	.[10.4 µM]	.	?	.	?
COc1cccc(-c2n[nH]nc2C2=CC(=O)C[C@H](c3ccc(F)cc3)C2)c1	/	/	/	/	.	/	/	/	/	/	/
CCOC(=O)C1=CCN(S(=O)(=O)c2ccccc2Br)C1c1cccc(C)c1 (stereo not drawn)	/	/	/	/	.	/	/	/	/	/	/
O=S1(=O)CC(N2CC=CC2)CN1Cc1cn(Cc2cccc(Cl)c2)nn1 (stereo not drawn)	/	/	/	/	.	/	/	/	/	/	/
COc1ccc(CN2C(=O)[C@@H]3C(c4ccc(F)cc4)=NO[C@@H]3C2=O)cc1	.	.	.	.	.	.	/	/	/	/	/
